Assay results taken from the supplement of paper PMC13380429.

What was measured:
[1] = test system: Vero E6 infected with SARS-CoV-2; test: morphology score (similarity to uninfected cells); higher = more like uninfected cells; conditions: 24 h
[2] = test system: Vero E6 infected with SARS-CoV-2; test: SARS-CoV-2 infection rate relative to infected DMSO; higher = more infection, active = 60 or less; conditions: 24 h

SMILES	morphology score [1]	SARS-CoV-2 infection rate [2]
CC(CN1c2ccccc2Sc2ccccc21)N(C)C (stereo unspecified) [promethazine] (10 µM)	0.528	67.5% (inactive)
Cc1ccc(Cl)c(OC[C@H](O)CNC(C)C)c1 [1-(2-chloro-5-methylphenoxy)-3-(isopropylamino)-2-propanol] (10 µM)	0.0769	95.5% (inactive)
CC[C@]1(O)C[C@@H]2CN(CCc3c([nH]c4ccccc34)[C@@](C(=O)OC)(c3cc4c(cc3OC)N(C)[C@H]3[C@@](O)(C(=O)OC)[C@H](OC(C)=O)[C@]5(CC)C=CCN6CC[C@]43[C@@H]65)C2)C1 [Vinblastine (sulfate)] (0.833333 µM)	-0.0326	102% (inactive)
COC(=O)N[C@H](C(=O)N1CC2(CC2)C[C@H]1c1nc(-c2ccc3c(c2)C(F)(F)c2cc(-c4ccc5[nH]c([C@@H]6[C@H]7CC[C@H](C7)N6C(=O)[C@@H](NC(=O)OC)C(C)C)nc5c4)ccc2-3)c[nH]1)C(C)C [ledipasvir] (10 µM)	0.191	99.5% (inactive)
O=c1c2ccccc2[se]n1-c1ccccc1 [Ebselen] (10 µM)	0.34	84.5% (inactive)
CN(C)C(=O)Oc1cccc([N+](C)(C)C)c1 [neostigmine] (10 µM)	-0.107	112% (inactive)
C[C@]1(c2nc3c(C(N)=O)cccc3[nH]2)CCCN1 [veliparib] (10 µM)	0.206	109% (inactive)
CC1(COc2ccc3c(c2)ncn3-c2ccc3cccc(N4CCC(N)CC4)c3n2)COC1 [crenolanib] (0.833333 µM)	-0.0592	99.5% (inactive)
